Our source for the INHIBITION values is ChEMBL document CHEMBL4513216, “Probing the Open Global Health Chemical Diversity Library for Multistage-Active Starting Points for Next-Generation Antimalarials” (ACS Infect Dis, 2020).

Out of some 65,000 compounds screened, about 2,100 (3.2%) showed an effect of 50% or more. The median lay at about -52%. The entries come from a sample that favours strong results as a whole.

This experiment deals with Plasmodium falciparum. The experiment in a line: Screen against P. falciparum Asexual Blood Stage (ABS), at 5uM. The format is functional, Dd2. The note with it: tested at 5 uM.
For the compound `CS(=O)(=O)NCc1nnc2n1CCN(Cc1ccncc1)C2`, the INHIBITION was -3.62%. Then `C[C@@H]1CN(C2CCN(Cc3nn(C)c4cccc(Cl)c34)CC2)C[C@H](C)O1`, with -9.68%; and `COc1ccccc1CNC(Cc1cccs1)c1nc(C)cs1` (stereo not drawn), with -11.1%; and `NCC1Cc2cc(-c3cnccn3)cc(Cl)c2O1` (stereo not drawn), with -13.4%. `COCCN1C(=O)CO[C@H]2CN(Cc3ccccc3Cl)C[C@@H]21`: the INHIBITION is given as -123%.

For `Cc1ccc(-c2cn[nH]c2C2CCCN(c3ncccn3)C2)cc1` (stereo not drawn), the INHIBITION is given as -1.86%. With `Cc1cnc(CCNc2cccc(CC3CCCNC3)n2)s1` (stereo not drawn) the figure was 65.5%.

On to `CN1CC2(CCN(Cc3ccoc3)CC2)COc2ccccc2S1(=O)=O`, for which the INHIBITION was found to be 61.9%.

As to `CN(CCCC1CCCO1)S(=O)(=O)NCc1ccccc1` (stereo not drawn), the INHIBITION was -55.1%. With `CCN1CCN(CC(C)(O)c2cccc(C(F)(F)F)c2)CC1` (stereo not drawn) the figure was 61.4%; with `Cc1ccc(CN(CCCO)Cc2nc3ccccc3[nH]2)s1`, -76.9%; with `O=S(=O)(c1cccs1)N1CC[C@@H](O)[C@@H]1Cc1ccncc1`, -17%. With `c1cc(-c2nc3c(c(NCCc4c[nH]cn4)n2)CCNCC3)ccn1`, the INHIBITION is -225%. Then `Cc1nc(C)n(CC2CCCN2Cc2nc(N)c3ccccc3n2)n1` (stereo not drawn), with -98.4%. In the case of `COc1ccc(C(C)Nc2cnn(C)c(=O)c2Cl)cc1OC` (stereo not drawn), the INHIBITION is -40.4%. With `Fc1cccc(-c2nccnc2C2CCCNC2)c1` (stereo not drawn) the figure was 14.9%. Then `CN(Cc1ccccc1)CC(O)Cn1cnc2sccc2c1=O` (stereo not drawn), with 62.1%; and `Cc1oc(C)c(C(=O)NCc2ccccc2S(=O)(=O)N(C)C)c1C`, with -57.1%; and `Cn1cc(CN2CCCC23CCN(S(C)(=O)=O)CC3)cn1`, with -54.3%. With `CCN1CCCC(CN(C)c2nccc(-c3ccc(C)nc3C)n2)C1` (stereo not drawn) the figure was 26.3%; with `Cc1ccccc1C1(C(=O)NCCN2CCCC2)CCOCC1`, -5.04%; with `CCN1CCN(C(=O)c2cc(NC(=O)c3ccccc3)n(C)n2)CC1`, -98%.

On to `Cc1cccc(C)c1Oc1ncccc1CNC(=O)C1(C)CCCNC1` (stereo not drawn), for which the INHIBITION is 56.1%. As for `CCOC(=O)N1CCN(C(=O)c2cc(OCC)c3ccoc3c2)CC1`, the INHIBITION was -79%. Then `CCCn1ncc(CN(CCN(C)C)Cc2ccsc2)c1C`, with 54.5%. With `Cc1cc2n(n1)CCN(c1nc(N(C)C)nc3c1CCNC3)C2` the figure was 57.8%.

With `OCCN1CCN(Cc2cnc3c(-c4ccccc4)cnn3c2)CC1`, the INHIBITION is 20.3%. As for `COc1cc(CNCc2ccco2)ccc1OCCO`, the INHIBITION is -66.2%. Then `CC(O)CN1CCN(C(=O)c2cc3ccccc3n2C)CC1` (stereo not drawn), with -75.1%; and `CCN1CCN2CCCN(S(=O)(=O)c3ccc(S(C)(=O)=O)cc3)C2C1=O` (stereo not drawn), with 20.7%.

In the case of `Cc1ccc(CN2Cc3nnn(C)c3C(COCC3CC3)C2)s1` (stereo not drawn), the INHIBITION was -90.4%.

As for `COc1ccccc1-n1nc(CC(C)C)nc1CSc1nnc(N)s1`, the INHIBITION is listed as -36.5%. Then `CC(C)(C(=O)NCC1CCN(Cc2ncc[nH]2)C1)c1ccccc1` (stereo not drawn), with -15.4%; and `Cc1cc(-c2cnc(N3CCSCC3)nc2C(C)C)on1`, with 63.8%. Then `O=C(CCNc1ncccn1)N1CCCC(n2cccn2)C1` (stereo not drawn), with -28.6%; and `CN1CC2(CCCN(c3nc(N)nc4c3CCCC4)C2)OC1=O` (stereo not drawn), with -29.7%; and `Cc1ccnn1CCC(=O)N1CCC(c2cnccn2)CC1`, with -164%. Turning to `Cc1ccc(C(CNCc2cccnc2)N2CCOCC2)s1` (stereo not drawn), the INHIBITION is reported as -0.0343%. Regarding `Cc1cnc(NC(=O)c2csc(NC3CCCC3)n2)s1`, the INHIBITION stood at -86.7%. Then `O=C(CN1CCCC1Cn1cccn1)NCCC1=CCCCC1` (stereo not drawn), with -61.8%. Then `COC(=O)c1cccn1C1CCN(Cc2cnc3ccccn23)CC1`, with -55.1%.

Take `c1ccc(CN2CC[C@@H]3O[C@@H](COCCN4CCCC4)CC[C@@H]32)nc1`: the INHIBITION is -36%.

For `CNCCCNc1nc(C2CCCC2)nc2c1cnn2C`, the INHIBITION is on record as -38.7%. Regarding `O=C1N(Cc2cccnc2)CCC12CCCN(c1ncccn1)C2` (stereo not drawn), the INHIBITION stood at -123%. Take `O=C(Nc1ccccc1)c1n[nH]c(-n2cnnc2)n1`: the INHIBITION is recorded as -64.6%.

In the case of `CCc1nnc2n1CC(CNCC1CCCC1)CC2` (stereo not drawn), the INHIBITION was -108%. For `O=C(NCC(F)F)c1cnc(C2CCCN2)cn1` (stereo not drawn), the INHIBITION was -41.5%. With `O=S(=O)(NCCc1ccccc1F)N1CCOCC1` the figure was -122%; with `O=C(NCc1ccnc(OCC(F)(F)F)c1)NCC1CCOC1` (stereo not drawn), -16%.

With `COCc1ccccc1CNCc1c(C(C)C)nn(C)c1N(C)C`, the INHIBITION turned out to be 59.4%. With `CNC(=O)CN1CCC(OCc2ccc(Cl)c(Cl)c2)CC1` the figure was -0.573%; with `O=C1CC2(CCCNC2)C(=O)N1Cc1ccc(F)cc1` (stereo not drawn), -26%; with `CCCc1cc(N2CCC(NCC3(O)CCCCC3)CC2)nc(C)n1`, 8.94%.
